Compound activity as filed in PubChem.
RORgamma inh: qHTS for inhibitors of ROR gamma transcriptional activity. Drosophila S2 Gal4-RORgamma UAS-luciferase reporter, 20 h. Potency, µM (doses to about 53.6 µM), most hits filed as inhibitors. 310,000 tested, 5.4% active. Nuclear receptor ROR-gamma (Mus musculus), P51450; further: nearly all actives have a fitted effect of over 60% in size
Target sequence (P51450 whole entry, looked up, the tested form may be a part): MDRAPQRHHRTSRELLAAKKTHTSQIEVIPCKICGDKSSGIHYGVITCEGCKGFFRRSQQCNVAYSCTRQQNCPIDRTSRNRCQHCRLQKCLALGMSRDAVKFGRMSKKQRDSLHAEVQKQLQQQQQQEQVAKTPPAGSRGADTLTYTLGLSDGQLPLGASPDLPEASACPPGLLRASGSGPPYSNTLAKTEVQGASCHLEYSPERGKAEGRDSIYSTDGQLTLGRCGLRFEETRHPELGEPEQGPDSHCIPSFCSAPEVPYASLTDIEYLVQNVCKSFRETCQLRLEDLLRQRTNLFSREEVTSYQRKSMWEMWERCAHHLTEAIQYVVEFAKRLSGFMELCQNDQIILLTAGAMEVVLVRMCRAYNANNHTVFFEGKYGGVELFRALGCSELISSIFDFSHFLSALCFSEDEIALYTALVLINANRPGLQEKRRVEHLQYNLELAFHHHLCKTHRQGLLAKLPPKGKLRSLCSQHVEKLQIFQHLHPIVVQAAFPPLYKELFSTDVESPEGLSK
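Luminescence from a UAS-regulated Photinus luciferase reporter in stably transfected Drosophila Schneider cells is measured; decreased signal marks ROR gamma inhibition. Fusion expression is induced by 700 uM copper sulfate for 20 hr.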
MCF10A rerep: A quantitative high throughput screen for small molecules that induce DNA re-replication in MCF 10a normal breast cells. 350,000 tested, 2.9% active. Potency, µM (top dose mostly 46.1 µM), usual class: activators. MCF 10A DNA re-replication, Hoechst nuclear intensity, 48 h. AID 624296, 2012; further: nearly all actives have a fitted effect of over 50% in size
Chronic BCR inh: qHTS Assay to Find Inhibitors of Chronic Active B-Cell Receptor Signaling; ABC-DLBCL IkBa-CBG/CBR reporter, luminescence ratio, 4 h; Potency, µM (highest dose often 46.1 µM), most hits filed as inhibitors; 340,000 tested, 0.05% active; AID 493014, 2011; active means well fitted inhibition curve with a large enough effect in the signal ratio, with a control signal flat, not every such curve was filed as active; inconclusive means small, poorly fitted or top-dose-only effect, or effect the other way, or a change in a side signal; the % refers to the signal ratio
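Compounds up to 46 uM were incubated four hours with TMD8 cells whose green CBG68 luciferase is fused to IkappaBalpha; red CBR luminescence normalised the signal, and concentration-effect curves were fitted to fusion, red and ratio data.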
Giardia kill: Small Molecules that selectively kill Giardia lamblia: qHTS; 340,000 tested, 0.15% active; AID 540267, 2011; Giardia lamblia trophozoite viability; activity change, % at 7.66 µM, hits read low; in the data active means activity change below about -80%; inconclusive means between about -30% and that limit;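 further: parasites exposed to compound for two days anaerobically before the ATP read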
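Trophozoites 100 cells/well + cpd; 48 hrs, 37 deg C, anaerobic. ATPLite 1-Step added, 15-30 min RT, luminescence read (ATP-based viability).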
VP16 counter: VP16 counterscreen qHTS for inhibitors of ROR gamma transcriptional activity. Drosophila S2 Gal4-VP16 UAS-luciferase, luminescence, 20 h. Potency, µM (titrated, usually from 53.6 µM), hits mostly inhibitors. 310,000 tested, 3.5% active. AID 2546, 2010;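 further: Gal4-VP16 expression switched on by copper sulfate through the metallothionein promoter; nearly all actives have a fitted effect of over 50% in size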
SW480 rereplic: A quantitative high throughput screen for small molecules that induce DNA re-replication in SW480 colon adenocarcinoma cells; SW480 DNA re-replication, Hoechst DNA content imaging, 48 h; Potency, µM (doses to about 46.1 µM), hits mostly activators; AID 624297, 2012; 340,000 tested, 1.8% active; further: nearly all actives have a fitted effect of over 55% in size
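SW480 cells exposed to compounds for 48 hr at 37 C, 5% CO2, then Hoechst-stained 40 min. Nuclear DNA content imaged by fluorescence scanning (405 nm excitation, 500-530 nm emission); re-replication scored as increased high-intensity nuclei.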
Of the large screens only hits and unclear results are named; the others gave an inactive call. Most compounds without a hit are left out; they make up all but 8.3% or so of the library. Unless noted, the call rests on the fitted dose curve; in most records, active means well fitted curve in the direction sought with a large enough effect; inconclusive means small, poorly fitted or top-dose-only effect, or another doubt; inactive means no such curve, though single readings can be large; an effect the other way counts as inactive or inconclusive.

CC(=O)c1ccc(NC(=O)c2sc3nc(N4CCOCC4)c4c(c3c2N)CCCC4)cc1	MCF10A rerep 2.3µM, SW480 rereplic inconclusive
Cn1c(=O)c(C(=O)COC(=O)c2cc(-c3ccco3)nc3ccccc23)c(N)n(Cc2ccccc2)c1=O	MCF10A rerep 23.1µM, SW480 rereplic inconclusive (no result: Giardia kill)
CCOC(=O)CSc1nc(-c2ccc(OC)cc2)ns1	RORgamma inh 10µM
O=C(N/N=C/C(Br)=C/c1ccccc1)C(O)c1ccccc1 (configuration not stated)	RORgamma inh inconclusive, VP16 counter inconclusive
Cc1ccc(Cn2ccc(NC(=O)c3cc(C4CC4)on3)n2)cc1	MCF10A rerep inconclusive
CC(C)[C@@H](OCc1ccccc1)[C@H](C)CO/N=C1/[C@H]2OC2[C@@H](O)[C@H]2[C@H]1CCn1c(=O)n(-c3ccccc3)c(=O)n12 (some centres not stated)	none (no result: MCF10A rerep, Chronic BCR inh, Giardia kill, SW480 rereplic)
Cc1cc(C(=O)c2ccc(C(C)(C)C)cc2)c(NC(=O)CCl)s1	RORgamma inh 11µM, MCF10A rerep inconclusive, VP16 counter inconclusive
O=C1c2cccc3c([N+](=O)[O-])ccc(c23)C(=O)N1Cc1cccnc1	RORgamma inh 4.5µM, MCF10A rerep 18µM, Chronic BCR inh inconclusive, VP16 counter inconclusive, SW480 rereplic inconclusive
COc1ccc(OC)c(N=c2oc3cc(O)ccc3cc2C(N)=O)c1	MCF10A rerep 16µM, Chronic BCR inh inconclusive, SW480 rereplic 18µM
CSCC[C@H](NC(=O)[C@H](CCC(N)=O)NC(=O)[C@H](CCCCN)NC(=O)[C@H](CCCNC(=N)N)NC(=O)[C@H](Cc1ccc(O)cc1)NC(=O)[C@H](CCCNC(=N)N)NC(=O)[C@H](CO)NC(=O)[C@H](Cc1ccc(O)cc1)NC(=O)[C@H](CO)NC(=O)[C@H](CC(=O)O)NC(=O)[C@@H](NC(=O)[C@@H](N)Cc1ccccc1)[C@@H](C)O)C(=O)N[C@@H](C)C(=O)N[C@H](C(=O)N[C@@H](CCCCN)C(=O)N[C@@H](CCCCN)C(=O)N[C@@H](Cc1ccc(O)cc1)C(=O)N[C@@H](CC(C)C)C(=O)N[C@@H](C)C(=O)N[C@@H](C)C(=O)N[C@H](C(=O)N[C@@H](CC(C)C)C(=O)NCC(=O)N[C@@H](CCCCN)C(=O)N[C@@H](CCCNC(=N)N)C(=O)N[C@@H](Cc1ccc(O)cc1)C(=O)N[C@@H](CCCCN)C(=O)N[C@@H](CCC(N)=O)C(=O)N[C@@H](CCCNC(=N)N)C(=O)N[C@H](C(=O)N[C@@H](CCCCN)C(=O)N[C@@H](CC(N)=O)C(=O)N[C@@H](CCCCN)C(N)=O)C(C)C)C(C)C)C(C)C	none (no result: MCF10A rerep, Chronic BCR inh, Giardia kill, SW480 rereplic)
O=C(CCN1C(=O)S/C(=C\c2cccs2)C1=O)NC1=NCCS1	RORgamma inh inconclusive, VP16 counter 17.8µM
Cc1ccc(C(C[N+](=O)[O-])c2c(N)n(C)c(=O)n(C)c2=O)cc1 (configuration not stated)	RORgamma inh 12.6µM, MCF10A rerep 23.1µM, Chronic BCR inh inconclusive, VP16 counter inconclusive
O=[N+]([O-])c1c(NCCCO)cc(SCc2ccco2)c2nonc12	RORgamma inh inconclusive, MCF10A rerep inconclusive, Chronic BCR inh inconclusive, VP16 counter inconclusive, SW480 rereplic inconclusive
CCOC(=O)c1sc(NC(=O)CCN2CCCCCC2)c(C(=O)OCC)c1C	RORgamma inh 11µM, MCF10A rerep inconclusive, Chronic BCR inh inconclusive, VP16 counter inconclusive, SW480 rereplic inconclusive
C/C(=N\NC(=O)CN1CCCCC1)c1ccccc1O	RORgamma inh 3.55µM, VP16 counter 15.8µM, SW480 rereplic 6.51µM
Nc1nnnn1/N=C/C(Br)=C/c1ccccc1	RORgamma inh 3.16µM, MCF10A rerep 2.59µM, Chronic BCR inh inconclusive, VP16 counter inconclusive, SW480 rereplic 2.82µM
COc1ccccc1CCn1c(=O)c(-c2cc(F)cc(F)c2)nc2cncnc21	none (no result: MCF10A rerep, Chronic BCR inh, Giardia kill, SW480 rereplic)
COc1ccc(/C=N/OCC(=O)N=Nc2c(O)[nH]c3ccc(Br)cc23)cc1	Chronic BCR inh inconclusive
COc1ccc(-c2ccc3c(c2)S(=O)(=O)c2cccc(C(=O)NCc4cccc(OC(F)(F)F)c4)c2C3=O)cc1OC	MCF10A rerep 1.84µM (no result: RORgamma inh, VP16 counter)
Cc1ccc(S(=O)(=O)NCC(c2ccc3c(c2)OCO3)N2CCOCC2)cc1 (configuration not stated)	none (no result: RORgamma inh, VP16 counter)
Cc1ccc2nc(C)c(C(=O)N/N=C/c3cccs3)n2c1	RORgamma inh 11.2µM, MCF10A rerep inconclusive, Chronic BCR inh inconclusive, SW480 rereplic inconclusive
CCCC(c1nnnn1Cc1ccco1)N1CCN(c2cc(Cl)ccc2C)CC1 (configuration not stated)	MCF10A rerep 25µM
CCOc1ccc(NS(=O)(=O)c2ccc(OCC)c3ncccc23)cc1	RORgamma inh inconclusive, MCF10A rerep inconclusive, VP16 counter inconclusive, SW480 rereplic 21µM
CCOc1ccc(C(=O)Nc2cc(C)ccn2)cc1	RORgamma inh 8.9µM, MCF10A rerep inconclusive, Chronic BCR inh inconclusive, Giardia kill -88, VP16 counter 10µM
O=C(COC(=O)c1cccc(F)c1)NC(=O)NC1CCCC1	none (no result: RORgamma inh, VP16 counter)
COC(=O)C1=C(C)N(Cc2ccccc2)C(=NCc2ccc(OC)cc2)N[C@H]1c1ccc(Br)cc1	none (no result: MCF10A rerep, Giardia kill, SW480 rereplic)
CCCCN(C)C(=S)Nc1ccc(Oc2ccccc2)cc1	RORgamma inh 11µM, VP16 counter inconclusive (no result: SW480 rereplic)
Cn1c(CNC(=O)c2ccc(Cl)cc2)nnc1SCC(=O)N1CCOCC1	none
CC(C)[C@@H](CC(=O)N[C@@H]1CCCC[C@H]1C(=O)N[C@H](CC(=O)N[C@@H](CCC(=O)O)CC(=O)O)Cc1c[nH]c2ccccc12)NC(=O)C[C@H](Cc1c[nH]c2ccccc12)NC(=O)[C@@H]1CNCC[C@H]1N	none (no result: MCF10A rerep, Chronic BCR inh, Giardia kill, SW480 rereplic)
NNC(=O)c1cccn(Cc2ccc(Cl)cc2Cl)c1=O	none
NC(=O)CCCn1c(C(=O)c2cc(Cl)c(N)c(Cl)c2)c2ccc([N+](=O)[O-])cc2[n+]1[O-]	MCF10A rerep 16µM, Giardia kill inconclusive, SW480 rereplic 21µM (no result: RORgamma inh, VP16 counter)
